The text below walks through data of PubChem BioAssay (EPA / NIEHS).

Active and inactive are the calls of the source. Rule for the calls: active = hit-call score of the fitted dose curve at least 0.9, where 1 is the maximum; inactive = score below 0.9.

Paired box protein Pax-6 (Homo sapiens), sequence (P26367 whole entry, looked up): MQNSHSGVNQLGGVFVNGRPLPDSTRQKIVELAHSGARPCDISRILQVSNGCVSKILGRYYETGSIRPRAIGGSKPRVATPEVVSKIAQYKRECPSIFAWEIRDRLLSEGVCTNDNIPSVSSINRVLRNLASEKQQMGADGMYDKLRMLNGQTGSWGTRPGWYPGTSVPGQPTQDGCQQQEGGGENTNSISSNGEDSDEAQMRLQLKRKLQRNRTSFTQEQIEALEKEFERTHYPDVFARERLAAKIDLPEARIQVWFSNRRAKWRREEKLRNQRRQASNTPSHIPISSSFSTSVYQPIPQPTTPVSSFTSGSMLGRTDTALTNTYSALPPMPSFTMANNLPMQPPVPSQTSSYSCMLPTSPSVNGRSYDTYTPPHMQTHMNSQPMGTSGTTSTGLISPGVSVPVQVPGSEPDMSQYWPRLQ

The target of the assay is Paired box protein Pax-6 (Homo sapiens) (UniProt P26367). As to the kind of experiment: ATG_Pax6_CIS: Attagene CIS-FACTORIAL HepG2 Assay for human Paired Box 6 (PAX6) (AID 2282956). The following applies: HepG2 CIS-FACTORIAL PAX6 reporter transcription, RNA readout; actives raise or lower the signal. How it is done:
ATG_CIS is a cell-based, multiplexed-readout assay that uses HepG2, a human liver cell line, with measurements taken at 24 hours after chemical dosing in a 24-well plate.ATG_Pax6_CIS is one of 52 assay component(s) measured or calculated from the ATG_CIS assay. It is designed to make measurements of mRNA induction, a form of inducible reporter, as detected with fluorescence intensity signals by Reverse transcription polymerase chain reaction (RT-PCR) and Capillary electrophoresis technology.Data from the assay component ATG_Pax6_CIS was analyzed into 1 assay endpoint. This assay endpoint, ATG_Pax6_CIS, was analyzed with bidirectional fitting relative to DMSO as the negative control and baseline of activity. Using a type of inducible reporter, measures of mRNA for gain or loss-of-signal activity can be used to understand the reporter gene at the transcription factor-level as they relate to the gene PAX6. Furthermore, this assay endpoint can be referred to as a primary readout, because this assay has produced multiple assay endpoints where this one serves a reporter gene function. To generalize the intended target to other relatable targets, this assay endpoint is annotated to the dna binding intended target family, where the subfamily is paired box protein.
Human liver HepG2 cells are transiently transfected with multiple reporter transcription units (MRTUs) in 6-well plates using FuGene 6 reagent (Roche; 3 ml FuGene/1 mg DNA). The MRTU constructs are regulated by a cis-regulating element (promoter). […] A major difference between the CIS and TRANS system is that in CIS activities of endogenous TFs are measured, whereas the TRANS assay evaluates changes in activities of exogenous, chimeric NR-Gal4 proteins. […] At the end of 24 hour incubation, total RNA was isolated using TriZol reagent (Invitrogen). The isolated RNA is then reverse-transcribed using oligo(dT) primer and Mo-MLV reverse transcriptase (Invitrogen) with DNAse I (Ambion) treatment for 30 min. The one-tenth of the produced cDNA was amplified by PCR using Taq DNA polymerase (Invitrogen) and two reporter sequence-specific primers. The PCR products were fluorescently labeled by primer extension with 6-arboxyfluorescein (6-FAM) 5'-labeled reporter sequence-specific primer (2 min at 95 C, 20 s at 68 C and 10 min at 72 C) and these products were digested with 5U of HpaI (New England Biolabs) for 2h at 37 C. The fragments were purified using Qiaquick PCR columns (Qiagen), analyzed on an ABI 3130xL genetic analyzer (Applied Biosystems) with peak positions identified by using a set of X-rhodamine (ROX)-labeled MapMarker1000 molecular weight standards (BioVentures). The raw capillary electrophoresis data was processed using Attagraph software (Attagene).
With `COCC(C)N` (stereo not given), the result was inactive.

Take `CCCCC/C=C\CCC=O`: the compound was called inactive.

`CCCCCCCCCCOC(C)=O`: the result was inactive.

On to `CC(=O)Oc1ccc(C)cc1`, for which the result was inactive.

Turning to `CCN(Cc1cccc(S(=O)(=O)O)c1)c1ccc(C(=C2C=CC(=[N+](CC)Cc3cccc(S(=O)(=O)[O-])c3)C=C2)c2ccccc2)cc1`, the result was inactive.

For `O=S(=O)(O)c1cc(S(=O)(=O)O)c2ccc3c(S(=O)(=O)O)cc(S(=O)(=O)O)c4ccc1c2c43`, the call was inactive.

For `C=CCCCCCCCCC(=O)OCCCC`, the compound was called inactive.

Regarding `[Cl][In]([Cl])[Cl]`, the result was inactive.

As to `CCCCCCCC[N+](C)(CCCCCCCC)CCCCCCCC`, the compound was classed as inactive.

Regarding `CCCCCCCC/C=C\CCCCCCCC(=O)O`, the outcome was inactive.

Turning to `O=C1CCCCCCCCCCCCCCCO1`, the compound was classed as inactive.

Take `CCC(=O)Oc1ccc(/C(CC)=C(\CC)c2ccc(OC(=O)CC)cc2)cc1`: the AC50 – broadly, the midpoint of the concentration-response curve, whichever way the signal moves – was 37.8 µM (active).

`O=c1c2ccccc2oc2ccccc12`: the outcome was inactive.

For `CC(=O)[C@H]1[C@H](C#N)C[C@H]2[C@@H]3CC=C4C[C@@H](O)CC[C@]4(C)[C@H]3CC[C@@]21C`, the result was inactive.

Consider `CC(=O)OC(C)C`, for which the outcome was inactive.

For `COC=O`, the result was inactive.

`CC(C)(C)c1ccc(-c2ccc(C(C)(C)C)cc2)cc1`: the compound was classed as inactive.

Regarding `CCOC(=O)CC(C(C)=O)C(C)=O`, the call was inactive.

Consider `C=CC(C)(CCC=C(C)C)OC(=O)CC(C)C` (stereo not given), for which the call was inactive.

As for `COc1ccc(-c2coc3cc(O)ccc3c2=O)cc1`, the result was inactive.

As to `CCCCNc1ccc(NCCCC)c2c1C(=O)c1ccccc1C2=O`, the outcome was inactive.

Take `O=S(=O)(O)c1ccccc1C=Cc1ccc(-c2ccc(C=Cc3ccccc3S(=O)(=O)O)cc2)cc1`: the outcome was inactive.

Regarding `CCCCCc1ccc(Cl)cc1`, the outcome was inactive.

For `NC(=O)C1CO1` (stereo not given), the result was inactive.

`O=C1c2ccccc2C(=O)C1c1nc2ccccc2c(Br)c1O`: the call was inactive.

On to `FC(F)=C(F)OC(F)(F)C(F)(F)C(F)(F)F`, for which the compound was called inactive.

Regarding `CCCCCCCCCCCSCC(=O)O`, the concentration at half-maximal activity (AC50) was 100 µM (active).

Turning to `CC(C)=CC1CC(C)CCO1` (stereo not given), the call was inactive.

Turning to `CCCCCCCCC(=O)OCC`, the call was inactive.

For the compound `CCC(C)C=O` (stereo not given), the result was inactive.

On to `NCCCN1CCN(CCCN)CC1`, for which the outcome was inactive.

As for `COC(=O)c1cc(Cl)ccc1[N+](=O)[O-]`, the outcome was inactive.

`Cn1c([N+](=O)[O-])cnc1COC(N)=O`: the outcome was inactive.

In the case of `CC(C)COC(=O)C=Cc1ccccc1`, the compound was called inactive.

For the compound `CCCCCCC1(C)CCC(=O)O1` (stereo not given), the compound was classed as inactive.

As for `CCCOC(=O)CCCCC(=O)OCCC`, the compound was classed as inactive.

On to `Nc1ccc(-c2ccc(F)cc2)cc1`, for which the call was inactive.

For the compound `Cc1cccc(C(=O)O)c1`, the outcome was inactive.

Take `CCN(CC)c1ccc(C(=O)c2ccccc2C(=O)O)c(O)c1`: the compound was classed as inactive.

Consider `CC(C)CCCC(C)CC=O` (stereo not given), for which the result was inactive.
